# PubChem BioAssay (Tox21)
# Values without a mark were called inactive. Activity calls are given as the source filed them. Calls follow the shape of the dose curve; as a rule, active = well fitted curve in the direction sought with a large enough effect in the repeat runs; inconclusive = weak or mixed curves; inactive = flat fitted curve, though single readings scatter.
# Assay: qHTS assay to test for compound auto fluorescence at 590 nm (red) in HEK293 cells (AID 720679)
# Details: red autofluorescence 540/590 nm; series mostly up to 91.3 µM
# From the text: National Center for Advancing Translational Sciences [NCATS]
# NIH Chemical Genomics Center [NCGC]
# U.S. Environmental Protection Agency [EPA]
# National Institutes of Environmental Health Sciences [NIEHS]
# National Toxicology Program [NTP]
# U.S. Food and Drug Administration [FDA]
# Compound auto fluorescence often interferes with screening of the compound library against various biological targets and signaling pathways. Some of these compounds may have fluorophoric properties. Such properties may interfere with the assay outputs resulting in false positives and/or negatives. To decrease such complications and ensure the compound activities are relevant in terms of biological response, the Tox21 10K compound library was screened for auto fluorescence.
# From the fluorophores used as reporter signals in our screening assays, the auto fluorescence equivalencies of compounds against three fluorophores have been evaluated: Triamterene, Fluorescein and Rose Bengal sodium for blue, green and red fluorescence, respectively. The fluorescence intensities were measured using Excitation/Emission wavelengths at 405/460nm, 485/535nm and 540/590nm for blue, green and red labels, respectively. This assay includes the red fluorescence data.
# Tox21 Assay Protocol Summary:
# 2,000 HEK293 cells in 5 uL of culture medium containing 10% dialyzed FBS per well were dispensed into black wall/clear bottom 1536-well plates using a Multidrop Combi Dispenser (Thermo Scientific). The assay plates were incubated for 4-5 hr at 37C to allow cell attachment to the well bottom, followed by the transfer of 23 nL compound or DMSO vehicle by a pintool work station (Kalypsys, San Diego, CA). After the assay plates were incubated overnight at 37C and 5% CO2, fluorescence intensities in the assay plates were measured by an Envision (PerkinElmer, Shelton, CT) plate reader using three labels for measuring blue, green and red fluorescence at […] 460, 535 and 590nm respectively.
# % is scaled to controls: 0 for no effect and ±100 for the full control effect.
Structure (SMILES),outcome,"fluorescence, % of fluorescent control"
CC(=O)OCC(=O)Nc1cc(C#N)cc(NC(=O)COC(C)=O)c1Cl,inactive,
C=CCSSCCC,inactive,
CC(=O)CCC1=C(C)CCCC1(C)C,inactive,
CCNC(=O)NCc1cccc(Cl)c1,inactive,
CCCCCCC1(C)CCC(=O)O1 (stereo not given),inactive,
COc1c2occc2c(OC)c2c(=O)cc(C)oc12,,0.0103% [at 18.6 µM]
O=Cc1cc2ccccc2o1,inactive,
O=C(Cl)c1ccccc1[N+](=O)[O-],inactive,
CC(C)(CO)C(O)C(=O)NCCCO (stereo not given),inactive,
C=CC(=O)OCC1CCCO1 (stereo not given),inactive,
COC(=O)c1cccc(Cl)c1,inactive,
C=C(C)c1cccc(C(C)(C)N=C=O)c1,inactive,
c1ccc(B(c2ccccc2)c2ccccc2)cc1,inactive,
CCCCOCC(C)O (stereo not given),inactive,
CCOC(=O)CC1(C)OCC(C)O1 (stereo not given),inactive,
COC(=O)c1ccccc1C(=O)O,inactive,
N[C@@H](Cc1ccc(O)cc1)C(=O)O,inactive,
O=C1CCCCO1,inactive,
C/C=C(\C)C(=O)OCCc1ccccc1,inactive,
OCC1CCC(CO)CC1 (stereo not given),inactive,

Structure (SMILES),outcome,"fluorescence, % of fluorescent control"
CCn1cc(C(=O)O)c(=O)c2cnc(N3CCCC3)nc21,,-0.164% [at 18.6 µM]
CCOc1cccc(N)c1,inactive,
CCCCCCCCCOC(=O)CCCCC(=O)OCCCCCCC,inactive,
CC(=O)OC1CCCCC1C(C)(C)C (stereo not given),inactive,
Cc1ccc(C(C)NC(=O)[C@@H](NC(=O)OC(C)C)C(C)C)cc1 (stereo not given in full),inactive,
OCC1(CO)COCOC1,inactive,
O=C(Cn1ccnc1[N+](=O)[O-])NCc1ccccc1,inactive,
O=C=NCC1CCCC(CN=C=O)C1 (stereo not given),inactive,
CCCCCCCCCCCCCBr,inactive,
CN(C)CC/C=C1/c2ccccc2COc2ccc(CC(=O)O)cc21,inactive,
CCCc1ccc(O)cc1,inactive,
O=C(O)CCCCCC(=O)O,inactive,
CCCC(=O)OCCC(C)CCC=C(C)C (stereo not given),inactive,
C=Cc1ccc(C(C)(C)C)cc1,inactive,
CC(=O)CC(=O)OC(C)(C)C,inactive,
OCCN1CCOCC1,inactive,
O=C1CCC(=O)N1Cl,inactive,
CCCC(=O)Nc1ccc(OCC(O)CNC(C)C)c(C(C)=O)c1 (stereo not given),,-0.0649% [at 18.6 µM]
CC(O)COC(C)(C)C (stereo not given),inactive,
N#Cc1ccccc1O,inactive,
